# Compound activity (PubChem BioAssay)
# Shown are actives, neighbours in structure and some others; about 3.4% of the full set was active somewhere.
# rRNA inh HTS – reduced GFP signal of wild-type E. coli, primary screen, bacterial rRNA inhibitor project, GFP/RFP fluorescence, OD600, single point; E. coli WT GFP vs humanized-ribosome RFP mutants, 24 h; stronger effect = lower value; DMSO median 0, no signal -100; GFP signal change (wild-type ribosome), % (concentration not given with the values); 350,000 tested, 1.6% active;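 active = significant combined selectivity score with lowered wild-type GFP, culture density cut under 30%, mutant RFP and density less affected; inactive = any of these conditions unmet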
# LGR2 antag – inhibitors of bursicon-induced LGR2 CRE-luciferase signal, primary screen, cell-based, HEK293, CRE-luciferase reporter, bursicon stimulation | Drosophila bursicon receptor LGR2 (rickets) | AID 720647, 2013 | inhibition, % at 9.99 µM | bursicon-stimulated, 4 h | 380,000 tested, 0.35% active;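 active = drop in luminescence signal, shown as inhibition above about 50% in the replicate tests, limit read from the data, passing the limit was not always enough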;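 note: agonist challenge used bursicon conditioned medium at about half maximal strength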
# SIRT5 block – SIRT5 desuccinylase inhibitors, primary screen, biochemical, fluorescence imaging, single point, set 5; Purified SirT5, succinyl-peptide AMC, trypsin-coupled fluorescence; inhibition, % at 15 µM; 330,000 tested, 1.1% active; AID 652115, 2013; in the data active = inhibition above about 15%
# Target sequence (Q9NXA8 whole entry, looked up): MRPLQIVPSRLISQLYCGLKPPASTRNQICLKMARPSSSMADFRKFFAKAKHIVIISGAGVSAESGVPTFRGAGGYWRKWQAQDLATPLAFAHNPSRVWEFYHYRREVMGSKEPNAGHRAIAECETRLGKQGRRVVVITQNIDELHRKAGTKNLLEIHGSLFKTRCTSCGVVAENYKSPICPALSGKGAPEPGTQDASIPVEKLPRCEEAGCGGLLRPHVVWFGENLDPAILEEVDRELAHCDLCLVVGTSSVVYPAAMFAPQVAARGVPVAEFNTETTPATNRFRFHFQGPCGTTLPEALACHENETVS
# EWS-Fli inh – EWS/Fli-driven NR0B1 reporter inhibitors, primary screen, A673 cells, NR0B1 luciferase, luminescence, MLPCN library; viability-normalised; 350,000 tested, 0.67% active; AID 651661, 2012; inhibition, % at 12.6 µM;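 active = mean inhibition of at least 50% after viability correction, with every replicate also passing that limit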;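 note: firefly luciferase signal divided by Alamar Blue viability fluorescence both relative to DMSO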
# PAX8 reporter – inhibitors of PAX8-driven TPO luciferase reporter, primary screen, RMG-I cells, single concentration. SteadyGlo, 24 h. inhibition, % at 12.6 µM. 360,000 tested, 1.2% active. AID 652154, 2013;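 active = mean replicate inhibition at least 60% with every replicate also reaching 60%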;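 note: luciferase light reporting Pax8 driven TPO promoter activity; plate controls were median of neutral control wells for no effect and mitoxantrone controls for full effect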
# PGC1a acetyl inh – inhibitors of PGC1a acetylation signal, primary screen, cell-based, U2OS, AlphaScreen, inhibitor mode; AlphaScreen anti-acetyl-lysine; with virally co-expressed GCN5 acetyltransferase; inhibition, % at 15.6 µM; 350,000 tested, 0.17% active;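 active = every replicate shows inhibition of at least 40%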;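 note: 0% = neutral control wells and 100% = positive control wells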
# * = called active by the depositor; x = no result given.
SMILES,rRNA inh HTS,LGR2 antag,SIRT5 block,EWS-Fli inh,PAX8 reporter,PGC1a acetyl inh
Cc1ccc(S(=O)(=O)Nc2cccc3c2O[C@@H](CN(C)Cc2ccc4c(c2)OCO4)[C@@H](C)CN([C@@H](C)CO)C3=O)cc1,-5,1,-4,7,15,-6
COc1cc(N/N=C(\C)c2ccc(O)c(C)c2)nc(-c2ccccc2)n1,-37*,11,0,-45,3,-17
O=C(C[C@@H]1C/C=C\C[C@@H](Cc2ccc(F)cc2)C(=O)OC[C@H]2CCCN2C1=O)N[C@H](CO)Cc1ccccc1,-18*,19,-1,0,24,-4
CCOC(=O)C1=C(C)Nc2ccccc2N=C1NC(=O)C(c1ccccc1)c1ccccc1,-21*,13,-1,4,13,0
O=C(NCc1nnc(SCc2ccccc2)n1-c1ccccc1)C12CC3CC(CC(C3)C1)C2,-31*,7,1,17,28,x
Cc1cc(C(=O)Nc2cccc3c2O[C@@H](CN(C)C(=O)Nc2ccc4c(c2)OCO4)[C@@H](C)CN([C@H](C)CO)C3=O)n(C)n1,-9,23,7,-2,x,-3
COCC(=O)N[C@@H]1C=C[C@H](CC(=O)NCc2ccccc2OC)O[C@@H]1CO,1,7,-6,4,-7,0
Cc1ccccc1S(=O)(=O)N1CCCCN2[C@H](CO)[C@H](c3ccc(-c4cccc(F)c4)cc3)[C@H]2C1,-55,-7,12,-4,28,-5
O=C(NCCN1C(=O)S/C(=C\c2ccc(Cl)c([N+](=O)[O-])c2)C1=O)C1=COCCO1,5,-15,-3,41,70*,4
COc1ccc2c3c([nH]c2c1)[C@H](CO)NCC31CN(S(=O)(=O)c2ccccc2)C1,-4,x,x,x,x,x
C[C@H](O)C#Cc1ccc([C@H]2[C@H]3CN(C(=O)Nc4ccccc4)CCCCN3[C@H]2CO)cc1,2,-6,2,-3,69*,8
C[C@H](CO)N1C[C@H](C)[C@@H](CN(C)Cc2ccc(C(F)(F)F)cc2)Oc2ccc(NC(=O)Cc3ccccc3)cc2CC1=O,-5,2,16*,x,52,-44
O=S(=O)(c1ccc(Cl)cc1)c1snnc1-c1ccccc1,x,x,x,x,x,42*
N=C(N)SCc1cn(-c2ccccc2)nc1-c1ccc(Br)cc1,-62,100*,-3,34,32,-41
Cc1ccc(S(=O)(=O)Nc2ccc3c(c2)C(=O)N([C@@H](C)CO)C[C@@H](C)[C@@H](CN(C)Cc2ccc4c(c2)OCO4)OCCCC[C@H](C)O3)cc1,1,11,14,3,72*,x
C[C@H](CO)N1C[C@H](C)[C@H](CN(C)S(=O)(=O)c2ccccc2)Oc2ncc(-c3cccc(C(=O)N(C)C)c3)cc2C1=O,2,-16,-5,1,-21,-4
CO[C@@H]1CN(C)C(=O)c2ccc(NS(C)(=O)=O)cc2OC[C@H](C)N(Cc2cccnc2)C[C@H]1C,2,-4,5,-4,x,1
O=C(Nc1ccc(F)cc1)N1C[C@@H]2[C@H](c3ccccc31)[C@@H](CO)N2C(=O)c1ccccn1,0,-22,x,-4,8,-2
C[C@@H]1CN([C@@H](C)CO)C(=O)Cc2cc(NC(=O)Nc3ccc(F)cc3)ccc2O[C@@H]1CN(C)S(C)(=O)=O,2,-26,-1,-8,3,1
Cc1noc(C)c1S(=O)(=O)N(C)C[C@@H]1Oc2ccc(NC(=O)Nc3ccccc3)cc2CC(=O)N([C@@H](C)CO)C[C@@H]1C,5,-24,x,-13,-9,-1
